NOD2 RIPK2 PPI: NOD2-RIPK2 binding disruptors in cells, primary screen, fluorescence, CHO cells, BLA complementation; Receptor-interacting serine/threonine-protein kinase 2 (Homo sapiens), O43353; inhibition, % at 4.98 µM; CCF4 ratio; 360,000 tested, 0.38% active; AID 624267, 2012; in the data active means inhibition above about 21%;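 further: 0% = vehicle only and 100% = reference blocker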
Target sequence (O43353 whole entry, looked up): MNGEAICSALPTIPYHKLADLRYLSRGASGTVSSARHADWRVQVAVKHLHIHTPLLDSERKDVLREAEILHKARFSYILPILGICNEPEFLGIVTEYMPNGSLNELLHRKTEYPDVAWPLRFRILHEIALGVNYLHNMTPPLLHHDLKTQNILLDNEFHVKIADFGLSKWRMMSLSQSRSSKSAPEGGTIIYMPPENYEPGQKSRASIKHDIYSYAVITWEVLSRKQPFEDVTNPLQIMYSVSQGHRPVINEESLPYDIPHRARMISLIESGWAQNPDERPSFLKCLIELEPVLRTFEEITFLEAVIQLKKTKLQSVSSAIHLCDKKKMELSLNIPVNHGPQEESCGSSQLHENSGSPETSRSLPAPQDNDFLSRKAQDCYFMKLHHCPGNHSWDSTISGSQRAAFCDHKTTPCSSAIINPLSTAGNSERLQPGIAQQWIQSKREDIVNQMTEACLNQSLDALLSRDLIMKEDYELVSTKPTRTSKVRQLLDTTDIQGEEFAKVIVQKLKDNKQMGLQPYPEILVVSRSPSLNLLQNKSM
TLR4 MyD88 comp: inhibitors of TLR4-MyD88 association in cells, primary screen, cell-based, HeLa CL3-4, BLA complementation, FRET ratio. Toll-like receptor 4 (Homo sapiens) + Myeloid differentiation primary response protein …. inhibition, % at 8.4 µM. 200,000 tested, 0.18% active. HeLa CL3-4 TLR4/MyD88 BLA complementation; in the data active means inhibition above about 25%;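 further: 0% = vehicle and 100% = reference inhibitor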
Myeloid diff MLP: induction of myeloid progenitor differentiation, primary screen, cell-based, flow cytometry, MLPCN library. ER-HoxA9 myeloid progenitors, lysozyme-GFP differentiation. calls only at 10 µM. 360,000 tested, 1% active. AID 624256, 2012;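 active means normalized GFP-positive differentiation at or above the plate's own cutoff, the solvent-only control mean plus 3 SD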;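 further: cells exposed to compound for four days before flow analysis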
ABCB6 inh MLPCN: ABCB6 transporter inhibitors, primary screen, K562-ABCB6 cells, flow cytometry, MLPCN library | 360,000 tested, 0.19% active | K562-ABCB6 porphyrin accumulation, 1 h; stronger effect = lower value | ATP-binding cassette sub-family B member 6 (Homo sapiens), Q9NP58 | AID 602162, 2011 | fluorescence ratio to DMSO, % at 10 µM;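 active means fluorescence ratio to DMSO below 75%, the collection mean minus 3 SD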;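 further: signal is porphyrin accumulated inside mitochondria; 100% equals median channel fluorescence of DMSO control wells; lower ratio means ABCB6 inhibition with less porphyrin fluorescence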
TLR9-MyD88 block: inhibitors of TLR9-MyD88 association in cells, primary screen, cell-based, CHO, BLA complementation, fluorescence | Toll-like receptor 9 (Homo sapiens) + Myeloid differentiation primary response protein … | CCF4 FRET ratio | inhibition, % at 4.98 µM | 340,000 tested, 0.21% active | AID 504734, 2011;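 active means inhibition above the mean over all tested compounds plus 3 SD, cut at about 21% in these data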;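 further: 0% = DMSO only wells and 100% = clavulanate BLA inhibitor control wells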
Numbers without * were called inactive; i = inactive; ? = inconclusive; nt = no result given; + = active, no number. The list is not random: actives were taken first. Their share in the collection is about 1.7%.

SMILES | NOD2 RIPK2 PPI | TLR4 MyD88 comp | Myeloid diff MLP | ABCB6 inh MLPCN | TLR9-MyD88 block
O=C(CCCN=C1NS(=O)(=O)c2ccccc21)OCc1cc([N+](=O)[O-])cc2c1OCOC2 | 2 | 15 | + | 441 | -9
CCCN(CCC)C(=O)Cn1c(=O)c2ccccc2n2c(=S)sc(-c3ccccc3C)c12 | -11 | -13 | i | 106 | 2
COc1ccc(CNc2cc(C)nc3ncnn23)c(OC)c1 | -10 | 10 | + | 101 | -14
COc1ccc(N2C(=O)/C(=C/c3ccc([N+](=O)[O-])cc3)C=C2c2ccccc2)cc1 | 6 | 0 | + | 363 | 6
O=C1NC[C@H](c2ccccc2)OC(=O)[C@H](Cc2ccc(F)cc2)CC/C=C/C[C@@H]1CC(=O)N(CCO)Cc1ccccc1 | -5 | nt | + | 93 | -1
O=C(Nc1ccc(S(=O)(=O)N2CCCCC2)cc1)C1CCN(C(=O)c2ccco2)CC1 | 0 | nt | + | 94 | -5
CC(=O)NCCNc1nc2cc(-c3cccc(Cl)c3)sc2c(=O)n1C | 5 | nt | i | 97 | nt
COc1ccccc1N1CCN(c2cc(=O)n(Cc3ccc(F)cc3)c(=O)[nH]2)CC1 | -5 | 5 | + | 93 | 10
COC(=O)C1=CN(c2cccc(OCc3ccccc3)c2)C(N)=C(C#N)C1c1cccc(OC)c1OC (centres undefined) | -25 | nt | i | nt | nt
Cc1onc(-c2ccccc2Cl)c1C(=O)Nc1ccc(S(=O)(=O)NCC2CCCO2)cc1 (centres undefined) | -1 | -3 | i | 95 | 3
O=C(N/N=C/c1ccc(-c2ccccc2C(=O)O)o1)c1cccs1 | 2 | -14 | i | 98 | -11
Cc1ccc(NC(=O)CSc2nnnn2-c2ccc3c(c2)OCO3)cc1C | 1 | 3 | + | 91 | 8
O=C(CCC1N=C2c3ccccc3N=C(SCC(=O)NCC3CCCO3)N2C1=O)NCc1ccc(F)cc1 (centres undefined) | -12 | nt | i | 101 | 7
CC1=C(C(=O)N(C(C)C)C(C)C)CC(CC(=O)NCc2cccc3ccccc23)C(=O)N1Cc1ccc(C(C)(C)C)cc1 (centres undefined) | -7 | nt | i | 98 | nt
Nc1nc2ncc(CNc3ccc(C(=O)N[C@@H](CCC(=O)O)C(=O)O)cc3)nc2c(=O)[nH]1 | -5 | nt | i | 98 | -11
CCC(=O)c1ccc(N2CCN(C(=O)c3cccs3)CC2)c(F)c1 | 7 | nt | i | 98 | -11
CC(C)N1CCNCC1 | -8 | 4 | i | 97 | 0
CCCOc1cccc(-c2nn(-c3ccccc3)cc2/C=C(\C#N)C(=O)NCCCn2ccnc2)c1 | 4 | 0 | + | 125 | 0
CC(=O)N(/N=C1\Sc2ccccc2C1=O)c1ccccc1C | -9 | 7 | i | 112 | -8
CCOC(=O)CN(C)C(=O)C1CCCN1C(=O)OC(C)(C)C (centres undefined) | -6 | nt | i | 100 | -3
Cc1cccc(C(C)C)c1NC(=O)C1CN(S(=O)(=O)c2ccccc2)CCN1S(=O)(=O)c1ccccc1 (centres undefined) | -6 | 6 | i | 103 | -7
CCOc1ccccc1Oc1cn[nH]c1-c1ccc(OCC(=O)NN)cc1O | 0 | nt | + | 89 | 7
CCC1Cc2[nH]c(=S)[nH]c(=O)c2C(c2ccc(Cl)cc2)O1 (centres undefined) | -10 | nt | i | 100 | nt
CC(C)(C)c1ccc(C(=O)NNC(=O)CCc2ccccc2)cc1 | -9 | nt | + | 99 | nt
Cc1cccc(C(=O)NC2CCN(CC(=O)N3CCOCC3)CC2)c1 | -7 | 2 | i | 99 | 2
SMILES | NOD2 RIPK2 PPI | TLR4 MyD88 comp | Myeloid diff MLP | ABCB6 inh MLPCN | TLR9-MyD88 block
CCN(CC)c1ccc(/C=C2\SC(N)=NC2=O)cc1 | 8 | nt | + | 140 | 9
CCOc1ccc(CC(=O)N/N=C/c2cccnc2)cc1OCC | 7 | nt | i | 101 | -11
COCCNC(=O)NC(=O)CSc1nc(C)c(C)c(C)n1 | 2 | -7 | + | 97 | 12
COc1cccc(C2C=C(c3ccc(OC)cc3OC)Nc3nnnn32)c1 (centres undefined) | 31* | 8 | i | 98 | 46*
Cc1ccc(C2CC(c3cccs3)=NN2C(=O)CSc2nc(=O)n3cc(C)ccc3n2)cc1 (centres undefined) | 3 | nt | + | ? | -3
Cc1ccc(C(=O)OCCOc2cccc(Cl)c2)cc1S(=O)(=O)N1CCOCC1 | 7 | nt | i | 99 | 0
O=[N+]([O-])c1ccc(N=Nc2ccc(O)c3ccccc23)cc1 | -1 | nt | + | 213 | -13
O=C1C2=C(NC(=S)NC2c2ccc(Cl)cc2)NC(c2ccc(Cl)cc2)N1c1ccc(Cl)cc1 (centres undefined) | -4 | -2 | + | 96 | -7
O=S(=O)(Nc1nc2ccccc2nc1NCc1ccco1)c1ccccc1 | 6 | 1 | + | 98 | 1
O=C(CCl)N1c2ccccc2CCc2ccccc21 | 5 | nt | + | 406 | -11
O=C(NC1CCCC1)C(c1ccco1)N(Cc1ccccc1)C(=O)c1csnn1 (centres undefined) | 7 | -7 | i | 94 | 8
CCCC(C)NS(=O)(=O)c1ccc(OC)c(C)c1 (centres undefined) | -17 | 6 | i | 97 | -4
Brc1ccc(-c2nc(N/N=C/c3cccnc3)c3ccccc3n2)cc1 | 6 | -3 | + | 109 | -8
CCOC(=O)N1C2C=C(C)[C@@H]2[C@@H]2CC(=O)N21 (some centres undefined) | -10 | 5 | i | 100 | -7
Cc1ccc(-c2nnc(SCC(=O)N(C)C)nc2-c2ccc(C)cc2)cc1 | -5 | nt | nt | 100 | -20
O=C(NCCCO)/C(=C/c1ccc(-c2cccc([N+](=O)[O-])c2)o1)NC(=O)c1ccccc1 | 7 | -5 | i | 95 | 6
CCOC(=O)C1=C(C)N=c2sc(=Cc3cc(Cl)c(OCC(=O)O)c(Cl)c3)c(=O)n2C1c1cccc(OC)c1 (centres undefined) | -2 | nt | + | 115 | nt
COc1ccc(N(CC(=O)NC2CCCC2)C(=O)Cn2nnc(-c3ccc(F)cc3)n2)cc1OC | -2 | 4 | i | 107 | -6
Cc1cc(C)c2nc(NC(=O)C3CSC4(C)CCC(=O)N34)sc2c1 (centres undefined) | 2 | nt | i | 99 | -7
CC(C)(C)c1ccc(OCC(=O)NCC(c2cccs2)N2CCOCC2)cc1 (centres undefined) | 3 | nt | i | 97 | 3
CCc1c(-c2cccc(Br)c2)ncn1Cc1cccc(-c2ccccc2)c1 | -7 | nt | i | nt | nt
Cc1cc(N)n(-c2ccc3ccccc3c2)n1 | -9 | -2 | + | 99 | 0
Cc1cc2n(n1)C(c1ccccc1)CC(c1ccc(Br)cc1)=N2 (centres undefined) | 22* | -10 | i | 118 | 24*
O=C(Nc1nc2c(F)cccc2s1)C1CC1 | 1 | nt | i | 86 | -1
CCOC(=O)c1c(C(F)(F)F)cc(-c2ccc(F)cc2)nc1C | 0 | 1 | i | 97 | -5
Cc1onc(-c2ccccc2Cl)c1C(=O)N(Cc1nc(-c2ccccc2)no1)C1CCCCC1 | -1 | 3 | + | 87 | 13
CSc1nnc(CCCCCNC(=O)OC(C)(C)C)o1 | -5 | nt | i | 96 | 0
O=c1[nH]c2ccccc2nc1/C=C/c1ccccc1 | 0 | -15 | i | 100 | -12
COc1ccccc1Cn1c(=S)[nH]c2cc(C(=O)N3CC(C)CC(C)C3)ccc2c1=O (centres undefined) | -13 | nt | i | 95 | -6

Compound activity deposited in PubChem BioAssay by several laboratories.
